Experimental data reported in paper PMC6792352, “Limited Chemical Structural Diversity Found to Modulate Thyroid Hormone Receptor in the Tox21 Chemical Library” (Environmental Health Perspectives, 2019).
Structures can show the parent of a compound that is named as a salt.

What follows are compounds tested on thyroid hormone receptor (endogenous TRα and TRβ). Conditions: read-out: Average AC50 (uM) GH3-TRE-Antag, antagonist mode, 1 nM T3, no GH3 cytotoxicity hit.
Design: species or system GH3-TRE-Luc (rat pituitary); GH3-TRE-Luc luciferase reporter, antagonist mode against 1 nM T3, loss of signal, qHTS

Row | Structure (SMILES) | AC50
1 | CCC(=O)OCC(=O)[C@@]1(OC(=O)CC)[C@@H](C)C[C@H]2[C@@H]3CCC4=CC(=O)C=C[C@]4(C)[C@@]3(F)[C@@H](O)C[C@@]21C [Betamethasone dipropionate] | 27.9 µM
2 | OC1CCCCCCCCCCC1 [Cyclododecanol] | 47.7 µM
3 | O=c1[nH]c(=O)n([C@H]2C[C@H](O)[C@@H](CO)O2)cc1F [Floxuridine] | 4.49 µM
4 | Nc1ccc(C(=O)Oc2ccccc2)c(O)c1 [Phenyl 4-aminosalicylate] | 49.5 µM
5 | CCCCOC(=O)c1ccc(N)cc1 [Butyl 4-aminobenzoate] | 21.8 µM
6 | OCCCCCCCCCCCCBr [12-Bromo-1-dodecanol] | 85.6 µM
7 | CCN(CC)CCNC(=O)c1cc(Br)c(N)cc1OC [Bromopride] | 38.6 µM
8 | CCCCOc1ccc(OCCCN2CCOCC2)cc1 [Pramoxine hydrochloride] | 12.8 µM
9 | Oc1ccc(Cc2ccccc2O)cc1 [2-(4-Hydroxybenzyl)phenol] | 63.8 µM
10 | Oc1ccc(C(=C(Cl)Cl)c2ccc(O)cc2)cc1 [Bis(4-hydroxyphenyl)-2,2-dichloroethylene] | 38.4 µM
11 | CC(C)(C)C(O)C(Oc1ccc(Cl)cc1)n1cncn1 (centres unmarked) [Triadimenol] | > 90 µM
12 | CCCN(CCC)C(=O)Cc1c(-c2ccc(Cl)cc2)nc2ccc(Cl)cn12 [Alpidem] | 25.1 µM
13 | O=C(O)c1cc(Oc2ccc(C(F)(F)F)cc2Cl)ccc1[N+](=O)[O-] [Acifluorfen] | 71.8 µM
14 | O=C(CS)OCCOC(=O)CS [Ethane-1,2-diyl bis(sulfanylacetate)] | 51.5 µM
